# Assay outcomes as filed in PubChem.
# Only a selection was taken, and hits are over-represented in it overall.
# Pf Dd2 inh: inhibitors of Plasmodium falciparum Dd2 growth. hit rate 4.3% among 120,000. Potency, µM (top dose mostly 28.9 µM), actives largely listed as inhibitors. P. falciparum Dd2 growth, SYBR Green, 72 h; active = well fitted inhibition curve with a large enough effect; note: nearly all actives have a fitted effect of over 65% in size
#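 Readout: SYBR Green fluorescence, 485 nm excitation, 535 nm emission, after ~16 h lysis at 37C. Before that, Dd2-infected red cells (2.5% hematocrit) grew 72 h with compound, 29 uM top final concentration.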
# Hits are given with their value; – = inactive; [ ] = remark or other dose.
SMILES,Pf Dd2 inh
O=C1N[C@@H]2CCN(C(=O)c3ccc(-c4ccccc4)cc3)[C@@H]2C(=O)N1c1ccc(F)cc1,–
COc1ccccc1CC(=O)N1CCCc2ncc(C(=O)N(C)c3ccccc3)cc21,–
CCn1ccc2sc(C)c(C(=O)N3CCOCC3)c2c1=O,–
CN(Cc1ccc(OC(F)(F)F)cc1)Cc1ccccc1C(F)(F)F,–
CN1C(=O)CCCCC1C(=O)NC1CCCCC1 (stereo not drawn),–
O=C(Cc1cccc(F)c1)N1CC2CC(C1)[C@H]1CCCC(=O)N1C2 (stereo partly drawn),–
Cc1ccc(C)c(S(=O)(=O)c2cn(C)c3cc(F)c(F)cc3c2=O)c1,–
Cc1cccc(Cn2c(=O)n(Cc3ccccc3)c(=O)c3oc4ccccc4c32)c1,–
CCn1c(Cn2ccnc2)nnc1C1CCN(C(=O)C(C)(C)OC)CC1,–
CN(C)c1ccc(C(=O)N[C@H]2C[C@H]3C(=O)NC[C@@H](CCC(=O)NCc4ccccc4)N3C2)cc1,–
COCc1nc2nc(-c3ccccc3)c(-c3ccc([S+](C)(=O)[O-])cc3)cc2n1C,–
Cc1cc(O)c(CN2CCN(c3ccc(F)cc3)CC2)c2oc(=O)cc(C)c12,11µM
CC(C)NC(=O)NC1CC2(CCN(Cc3ccc(O)cc3)CC2)c2ccccc21 (stereo not drawn),2.8µM
CN1CCC([C@@H]2CN(S(=O)(=O)c3cccc(C#N)c3)C[C@H]2C(N)=O)CC1,–
CCc1cccc2c(C(CC(=O)NC(C)CC)c3ccc(OC)c(OC)c3)c[nH]c12 (stereo not drawn),–
CCCc1cc(CN(C)C(=O)c2cn(CC(=O)N(CC)CC)nn2)[nH]n1,–
O=[S+]1([O-])NCC2(CCN(Cc3cncs3)CC2)Nc2ccccc21,–
Cc1csc(NC(=O)[C@@H]2CCC[C@@H](NCc3cccnc3)CN(C)C(=O)C2)n1,–
O=C(Nc1cccc(-c2nnc3n2CCCC3)c1)c1cc(C2CC2)[nH]n1,4µM
Cc1noc(C)c1[S+](=O)([O-])N1CCc2nc(C(C)C)nc(-c3ccc(Cl)cc3)c2C1,–
CC(=O)Nc1ccc(C(=O)N2CCN(c3ccc(C=O)cc3)C(=O)C2)cc1,–
CC(C)NC(=O)c1cc(-c2cccc(C(F)(F)F)c2)c2nncn2n1,–
O=C(CCc1ccnc(N2CCCC2)c1)N1CCN(c2cccc(Cl)c2)CC1,5.01µM
COc1cccc(C(=O)Nc2nc3ccc(S(=O)(=O)N4CCCC4)cc3s2)c1,–
O=C1NC2(CCN(C(=O)C3CCCC3)CC2)COc2ccccc21,–
SMILES,Pf Dd2 inh
C[S+](=O)([O-])N1CCC2(CC1)CC(c1ccccc1)=NO2,–
CCC(c1cccs1)N1C(=O)[C@H]2CNC[C@H]2C1=O (stereo partly drawn),–
O=C(Cn1nc2c(cc1=O)CCCC2)NCCc1ccco1,–
COC(=O)C1=C(C)N=C2SC=C(CC(=O)NC3CC4CCC3C4)N2C1c1ccsc1 (stereo not drawn),–
CCn1cc(C(=O)N2CCOc3c(O)cc(-c4ccccc4C)cc3C2)cn1,12.6µM
CN1C[C@H](NC2CCC2)CCC[C@@H](C(=O)N(C)Cc2cccnc2)CC1=O,–
CCc1ccc2nc(N3CCC(C(=O)NCCC(C)C)CC3)sc2c1,–
COc1cc(Cl)ccc1-c1cccc(COc2cnc3c(ccn3CC(=O)O)c2)c1,–
Cc1oc2c(c1C(=O)NCc1ccncc1)CN(Cc1cccc(F)c1)CC2,10µM
CCN(CC)C(=O)c1coc(COc2ccc3c(c2)C(c2ccc(C)cc2)N(C(=O)C2CC2)CC3)n1 (stereo not drawn),–
O=S1(=O)NCC2(CCN(Cc3c[nH]c4ccccc34)C2)Oc2ncccc21 (stereo not drawn),–
O=C(O)c1ccc(CN2C[C@H](O)C[C@H]2c2nc(C3CC3)no2)cc1,–
COC(=O)CC1C(=O)NCCN1C(=O)c1ccc2nc(C3CCCCC3)oc2c1 (stereo not drawn),–
Cc1ccc(-c2ncc(C(=O)Nc3ccc(F)c(F)c3)c(-c3ccncc3)n2)cc1,–
COc1ccccc1C(=O)N1CC(Oc2ccc(F)cc2C)C1,–
COc1ccc(C2(C(=O)NCCc3ncc(C)n3C3CC3)CC2)cc1,2.51µM
O=C(NC1CCC(O)CC1)c1ccc(-c2ncc3cnc(-c4cccc(F)c4)cn23)cc1 (stereo not drawn),–
CCc1ccc(CSc2nc(-c3ccccc3OC)nc3c2Cc2c(CO)cnc(C)c2O3)cc1,3.2µM
O=C(NC1CCCN(C(=O)C2CC2)C1)c1cccc(Cn2cccn2)c1 (stereo not drawn),–
COc1ccc(CN2CCc3nc(C(=O)NCc4cccc(F)c4)oc3CC2)cc1,–
CC(C)n1nc(OC(C)(C)C(=O)NC2CCOCC2)c2cc(CN3CCOCC3)ccc21,–
CCCCN(CCCC)CCNC(=O)c1cn(CC)c2ccc(S(=O)(=O)N(C)C3CCCCC3)cc2c1=O,–
Cc1cccc(-c2nc(Cn3c(SCc4cccc(C(F)(F)F)c4)nc4ccncc43)c(C)o2)c1,–
COc1ccc(N2CC3CCC(C2)N3Cc2cccc(-c3ccc(F)cc3F)c2)cc1,–
CC1=C[C@@H](CNC(=O)C2CC2)[C@H](C(C)C)C[C@H]1CC(=O)N1CCOCC1,–
SMILES,Pf Dd2 inh
CCCCN(C)CCNC(=O)c1cc(-c2cccnc2)nc2ccc(S(=O)(=O)N3CCC(C)CC3)cc12,5µM
COc1ccc(NC(=O)N2CCC3(CC2)SCC(=O)N3c2ccc(F)cc2)cc1,–
CC(C)[C@]1(O)CN(C(=O)Cn2[nH]c3ccccc3c2=O)C[C@H]1C,–
COc1cc(NC(=O)Cn2nc3n(c2=O)CCCCC3)cc(OC)c1,–
CCCN(CCC)CC(O)Cn1cc(/C=C/C(=O)c2ccc(C)cc2)c2ccccc21 (stereo not drawn),1.1µM
O=c1[nH]c(N2CCOCC2)nc2c1CCN(Cc1cccc(Br)c1)CC2,–[5.79 µM]
O=C(CC1CCCCN(Cc2ccccc2)C1=O)NC1CCCCCC1 (stereo not drawn),–
Cc1cc(=O)oc2c3c(ccc12)OCN(Cc1ccc(Cl)cc1)C3,5.6µM
O=C(Cc1cccc(F)c1)N1[C@H]2CC[C@@H]1c1cnc(-c3ccc(F)cc3)nc1C2,–
COC(=O)c1c(NC(=O)c2cc(OC)c(OC)c(OC)c2Br)sc2c1CCC(C)C2 (stereo not drawn),–
CC(=O)Nc1ccc(NC(=O)CC2Sc3ccccc3NC2=O)cc1 (stereo not drawn),–
CCOc1ccccc1N1CC(c2nc3ccccc3n2Cc2c(C)cc(C)cc2C)CC1=O (stereo not drawn),–
Cc1ncsc1CN1CCCCCNC(=O)CC1c1ccccc1 (stereo not drawn),–
CCCNC(=O)N1CC(Oc2ccc(-c3nc(-c4ccccc4)no3)cc2)C1,–[5.79 µM]
Cn1c(Cn2cccn2)nnc1C1CCCN(C(=O)CCn2cnnn2)C1 (stereo not drawn),–
COc1ccc(NC(=O)Cn2c(C)cc3nc4n(c(=O)c32)CCC4)cc1OC,–
O=C1CCC2(CCN1CC1CC1)CCN(C(=O)C1CC=CC1)CC2,–
CCN(C(=O)Cn1c(=O)n(Cc2ccc3c(c2)OCO3)c(=O)c2ccc(C(=O)NC3CCCCC3)cc21)c1cccc(C)c1,1.3µM
O=C(NCCC1CCN(C(=O)Nc2ccc(F)cc2)CC1)c1cc(F)ccc1F,–
CNC(=O)[C@@H]1C[C@H](n2cc(-c3ccc(CN4CC[C@@H](O)C4)cc3)nn2)CN1,–
CCOCCOC1CCN(C(=O)c2sccc2C)CC1,–
CC(C)c1ccc(CNC(=O)c2ccc3c(c2)N(C)C2CCCCN2C3=O)cc1 (stereo not drawn),2.2µM
COc1ccc(CNC(=O)[C@H]2O[C@H](CCN3CCCC3)CC[C@@H]2O)cc1,–
O=C1[C@@H]2C[C@@H](CN2C2CCOCC2)Oc2ccccc2N1Cc1ccccn1,–
CCNC(=O)N1CCC(N2C(=O)C3(CCCC3)C2c2ccccc2)CC1 (stereo not drawn),11µM
